# From the supplement of paper PMC9177965
# System: HT29 sg-Ctrl (RNF43 wildtype)
# Test: cell viability activity relative to DMSO (negative = inhibition); higher = more viable cells (less growth inhibition)
# Conditions: 5 µM; 96 h
# Procedure: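 Broad Repurposing Library primary screen at a single dose of 5 uM. HT29 sg-Ctrl and HT29 RNF43 G659fs CRISPR-edited isogenic cells were seeded at 2500 cells/well in 384-well plates in duplicate and treated for 96 h. Viability was read by CellTiter-Glo and reported as % activity relative to DMSO, with MG132 as the positive control (negative = growth inhibition).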
row,Compound,cell viability activity [%]
1,CC(C)(C)c1cc(NC(=O)Nc2ccc(-c3cn4c(n3)sc3cc(OCCN5CCOCC5)ccc34)cc2)no1,-40.7
2,CC(C)(C)c1cc(/C=C(\C#N)C(N)=S)cc(C(C)(C)C)c1O,-77
3,CCN(CC)C(=S)SSC(=S)N(CC)CC,-43.6
4,Cc1ncc(NC(=O)c2ccc(CN3CCN(C)CC3)c(C(F)(F)F)c2)cc1Nc1nccc(-c2cccnc2)n1,-49
5,FC(F)c1nc2ccccc2n1-c1nc(N2CCOCC2)nc(N2CCOCC2)n1,-29.7
6,O=C(c1cccc(Cl)c1F)N1CCN(Cc2cccc(Nc3nccs3)n2)CC1,-25.6
7,O=C(NC1CCNCC1)c1n[nH]cc1NC(=O)c1c(Cl)cccc1Cl,-83.8
8,CCCCNc1ncc2c(-c3ccc(CN4CCN(C)CC4)cc3)cn([C@H]3CC[C@H](O)CC3)c2n1,-91.1
9,CCC(=O)N1CCN(c2ccc(-n3c(=O)ccc4cnc5ccc(-c6cnc7ccccc7c6)cc5c43)cc2C(F)(F)F)CC1,-34.6
10,COc1cc(N2CCC(N3CCN(C)CC3)CC2)ccc1Nc1ncc(Cl)c(Nc2ccccc2P(C)(C)=O)n1,-81
11,C[C@@H](NCCCc1cccc(C(F)(F)F)c1)c1cccc2ccccc12,-41.7
12,C[C@@H](Oc1cc(-n2cnc3ccc(CN4CCN(C)CC4)cc32)sc1C(N)=O)c1ccccc1C(F)(F)F,-76.1
13,CN(NC(=O)CC(=O)NN(C)C(=S)c1ccccc1)C(=S)c1ccccc1,-15.3
14,O=C(Nc1ccccc1-c1cn2c(CN3CCNCC3)csc2n1)c1cnc2ccccc2n1,-81.8
15,Cn1cc(CNCC2CCN(c3ncc(C(=O)NO)cn3)CC2)c2ccccc21,-92.8
16,C=C1CC[C@@H]2[C@](C)(CO)[C@H](O)CC[C@@]2(C)[C@@H]1C/C=C1/C(=O)OC[C@H]1O,-0.518
17,Clc1ccc(C2(c3ccc(-c4cn[nH]c4)cc3)CCNCC2)cc1,-86.8
18,CCN(CC)CCN(Cc1ccc(-c2ccc(C(F)(F)F)cc2)cc1)C(=O)Cn1c(SCc2ccc(F)cc2)nc(=O)c2c1CCC2,-96.7
19,O=[N+]([O-])c1ccc2c(c1)S(=O)(=O)C=C2,-91

row,Compound,cell viability activity [%]
1,COc1ccc(C[C@H](NC(=O)[C@H](C)NC(=O)CN2CCOCC2)C(=O)N[C@@H](Cc2ccccc2)C(=O)[C@@]2(C)CO2)cc1,-94.4
2,CCCCc1oc2ccccc2c1C(=O)c1cc(I)c(OCCN(CC)CC)c(I)c1,-98.9
3,CCN(c1cc(C#CCN2CCOCC2)cc(C(=O)NCc2c(C)cc(C)[nH]c2=O)c1C)[C@H]1CC[C@H](N(C)CCOC)CC1,-35.6
4,CCc1cccc(CC)c1NC(=O)N1Cc2[nH]nc(NC(=O)c3ccc(N4CCN(C)CC4)cc3)c2C1,-21.2
5,C=C1/C(=C\C=C2/CCC[C@]3(C)[C@@H]([C@H](C)CCCC(C)C)CC[C@@H]23)C[C@@H](O)C[C@@H]1O,-70
6,OC1(c2ccc(Cl)c(C(F)(F)F)c2)CCN(CCCC(c2ccc(F)cc2)c2ccc(F)cc2)CC1,-60.6
7,O=C1c2c(O)ccc(O)c2C(=O)c2c(NCCNCCO)ccc(NCCNCCO)c21,-99.7
8,CCCS(=O)(=O)Nc1ccc(F)c(C(=O)c2c[nH]c3ncc(-c4ccc(Cl)cc4)cc23)c1F,-47.2
9,CN(C)CCOc1ccc(-c2nc(-c3ccncc3)c(-c3ccc4c(c3)CC/C4=N\O)[nH]2)cc1,-45.8
10,N=C(NCCCCCCNC(=N)NC(=N)Nc1ccc(Cl)cc1)NC(=N)Nc1ccc(Cl)cc1,-24.9
11,COC(=O)[C@H]1[C@H]2C[C@@H]3c4[nH]c5cc(OC)ccc5c4CCN3C[C@H]2C[C@@H](OC(=O)c2cc(OC)c(OC)c(OC)c2)[C@@H]1OC,-40.7
12,CCCCCCCCc1ccc(CCC(N)(CO)CO)cc1,-94.1
13,CN(C)C(=O)c1cc2cnc(Nc3ccc(N4CCNCC4)cn3)nc2n1C1CCCC1,-39.7
14,CCCCCCCCCc1ccc(OCCOCCOCCOCCOCCOCCOCCOCCOCCO)cc1,-22.3
15,Cn1cnc2c(F)c(Nc3ccc(Br)cc3Cl)c(C(=O)NOCCO)cc21,-70.6
16,CCCCCC(O)c1cccc(OCc2ccc3ccccc3n2)c1 (configuration not stated),-64
17,COc1cc2nc(N3CCC(N4CCCCC4)CC3)nc(NC3CCCCCC3)c2cc1OC,-95.5
18,CN1CCN(CCOc2cc(OC3CCOCC3)c3c(Nc4c(Cl)ccc5c4OCO5)ncnc3c2)CC1,-58.9
